NADH enzymes: inhibitors of PK/LDH coupling enzymes, profiling panel, artefact control, biochemical, MLSMR library. 0.02% of 65,000 active. IC50, µM (titrated, usually from 10 µM), for inactives: top-dose inhibition. AID 774, 2007. coupled PK/LDH NADH assays, four targets;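 active = single-dose screening hits from any of four coupled enzyme assays that gave an IC50 when retested across doses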;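 note: the DPM-DC format reads NADH fluorescence rather than 340 nm absorbance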
Abs 340nm: compound light absorbance at 340 nm, profiling panel, artefact control, biochemical, MLSMR library, data from PS, PMK, MK assays; compound absorbance at 340 nm, fold over control; fold change at 10 µM; 65,000 tested, under 10 active; AID 708, 2007;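 active = at 10 µM dose, initial 340 nm absorbance at least 2 fold that of control wells; inactive = change under 2 fold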;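 note: initial absorbance extrapolated from kinetic A340 decline of NADH oxidation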
MK inhibit: S. pneumoniae MK inhibitors, primary screen, biochemical, PK/LDH-coupled NADH absorbance | mevalonate kinase [Streptococcus pneumoniae D39] | purified MK, PK/LDH-coupled NADH absorbance 340 nm | inhibition, % at 10 µM | 0.48% of 65,000 active | AID 555, 2006;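 active = ranked among the strongest by inhibition in the single 10 µM screen, a fixed top-ranked set picked for dose follow-up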
PMK inhibit: S. pneumoniae PMK inhibitors, primary screen, biochemical, mevalonate pathway, pilot trial included; phosphomevalonate kinase (Streptococcus pneumoniae D39); inhibition, % at 10 µM; 0.49% of 65,000 active; purified PMK, PK/LDH-coupled NADH absorbance 340 nm; AID 539, 2006;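 active = top-ranked compounds by inhibition in the single 10 µM screen, taking a fixed number of the strongest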;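 note: 0% = full reaction with DMSO carrier and 100% = background rate without enzyme reaction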
Autofluor 339: intrinsic fluorescence of library compounds, ex339/em460 – biochemical, MLSMR library, data from DPM-DC assay, artefact control, profiling panel. compound autofluorescence, ex339/em460 nm, NADH buffer; hits give high values; 1 = no-compound wells, NADH background. fluorescence fold increase at 10 µM. 5.5% of 65,000 active. AID 709, 2007;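 active = at 10 µM, mean starting fluorescence two-fold or more over control wells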;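 note: signal is the first read of a kinetic run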
DPM-DC inhibit: S. pneumoniae DPM-DC inhibitors, primary screen, biochemical, PK/LDH-coupled NADH fluorescence; 0.49% of 65,000 active; purified DPM-DC; AID 556, 2006; diphosphomevalonate decarboxylase (Streptococcus pneumoniae D39); calls only at 10 µM;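 active = the 320 compounds with the highest percent inhibition in the single-dose primary screen, excluding strongly autofluorescent ones, cut at about 32% in these data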;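 note: kinetic rate of NADH fluorescence loss reporting ADP formed by the decarboxylase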
Active calls of the source: *; i = inactive; . = not tested or not shown; + = active, no number. An excerpt weighted towards active compounds, which were near 6.3% of everything screened.

SMILES | NADH enzymes | Abs 340nm | MK inhibit | PMK inhibit | Autofluor 339 | DPM-DC inhibit
CC(=O)C(C)Oc1ccc2c3c(c(=O)oc2c1C)CCCC3 (stereo not given) | 10% | 1 | 15 | 5 | 3.8* | .
O=C(COc1ccc(Cl)cc1)NCc1nnc(SCC(=O)NCCc2ccccc2)o1 | 2% | 1 | 3 | 4 | 1.1 | i
N#Cc1c(N)nc2c(c1-c1ccc3c(c1)OCO3)CCCCCC2 | 2% | 1.1 | 2 | 0 | 1.3 | i
Cc1c(NC(=O)c2ccc3c(c2)OCO3)c(=O)n(-c2ccccc2)n1C | 7% | 1 | 4 | 16 | 1.1 | i
COC(=O)c1ccc(C(=O)OC)c(NS(C)(=O)=O)c1 | 5% | 1 | 13 | 0 | 1.2 | i
O=C(O)Cc1ccc(NC(=O)C2CC=CCC2C(=O)O)cc1 (stereo not given) | 6% | 1 | 7 | 12 | 1.1 | i
Cn1c(SCC(=O)NCc2ccco2)nnc1-c1c[nH]c2ccccc12 | 2% | 1 | 4 | 1 | 1.1 | i
CCCCn1c(=O)[nH]c(=O)c2c1nc(-c1ccncc1)n2CCOC | 5% | 0.99 | 30 | 5 | 1.4 | i
COc1ccc(OC)c(-c2nnc(-c3ccc(C)o3)o2)c1 | 11% | 1.1 | 12 | 10 | 3.9* | .
CC1CCC(NC(=O)c2cc3c(s2)CS(=O)(=O)C3)CC1 (stereo not given) | 5% | 0.99 | 4 | 10 | 1.1 | i
CC(=O)COc1ccc2c3c(c(=O)oc2c1)CCCC3 | 4% | 1 | 2 | 5 | 3.9* | .
Cn1c(=O)c2c(-c3ccccc3)n(C3CCCCC3)cc2n(C)c1=O | 17% | 1 | 13 | 31* | 1.4 | i
COc1ccccc1NC(=O)c1c(NC(=O)c2ccco2)sc2c1CCC2 | 3% | 1.1 | 2 | 4 | 2.3* | .
COc1ccc(Cl)cc1-c1n[nH]c(=S)o1 | 4% | 1 | 4 | 0 | 1.6 | i
CCOC(=O)c1sc2ncn(CC(=O)N(CC)CC)c(=O)c2c1C | 7% | 1 | 6 | 11 | 1.1 | i
O=C(C1CCCN(S(=O)(=O)c2cnc[nH]2)C1)N1CCN(c2ccc(Cl)cc2)CC1 (stereo not given) | 3% | 0.99 | 8 | 0 | 1 | i
O=C(NCc1ccco1)C1Cc2ccccc2CN1S(=O)(=O)c1ccccc1F (stereo not given) | 2% | 1 | 7 | 6 | 1.1 | i
CCCn1c(C)nc2c(c1=O)c1nc3ccccc3nc1n2-c1ccc2c(c1)OCCO2 | 31% | 1.1 | 3 | 0 | 2.6* | +
CN(C)c1ccc(NC(=O)c2sc(SCC(=O)Nc3nccs3)nc2N)cc1 | 2% | 1.1 | 0 | 7 | 1.1 | i
CCCS(=O)(=O)N1CCN(Cc2ccccc2OCC)CC1 | 0% | 1.1 | 0 | 0 | 1.1 | i
Cc1cccc(C)c1NC(=O)CS(=O)CC(=O)NC1CCN(Cc2ccccc2)CC1 (stereo not given) | 3% | 0.98 | 2 | 8 | 1.1 | i
Cc1ccc(OCC(=O)Nc2ccc(O)c(C(=O)O)c2)cc1C | 8% | 1 | 9 | 6 | 3.3* | .
COc1ccc(C2C(=O)N(C3CCCCC3)CC(=O)N2C2CCCC2)cc1 (stereo not given) | 3% | 1 | 0 | 8 | 1.2 | i
CCCOC(=O)CCc1n[nH]c(=O)[nH]c1=O | 2% | 0.98 | 5 | 2 | 1.1 | i
O=C(CCCc1c[nH]c2ccccc12)N1CCN(c2ccc(N3CCOCC3)nn2)CC1 | 3% | 1 | 5 | 1 | 2.1* | .
SMILES | NADH enzymes | Abs 340nm | MK inhibit | PMK inhibit | Autofluor 339 | DPM-DC inhibit
Cc1ccc(S(=O)(=O)Nc2nc3ccccc3nc2NCc2ccco2)cc1 | 5% | 1.1 | 2 | 3 | 1.6 | i
COc1ccc(-c2ccc(-c3nnc(Cc4ccc(OC)c(OC)c4)o3)cc2)cc1 | 7% | 1.1 | 4 | 6 | 2.6* | i
CCOC(=O)C1CCN(Cc2ccc(O)c(OC)c2)CC1 | 11% | 1.1 | 34 | 0 | 1 | i
CCOC(=O)N1CCC(NC(=O)Cn2c3c(c(-c4ccccc4Cl)cc2=O)CCC3)CC1 | 4% | 1 | 9 | 11 | 2.2* | .
CN1CCN(C(=O)CSc2nc(-c3cccs3)cc(-c3cccs3)c2C#N)CC1 | 6% | 1.1 | 7 | 0 | 2.8* | i
CC(=O)NC(Cc1ccc(F)cc1)C(=O)NC1CCN(c2nnnn2-c2ccccc2)CC1 (stereo not given) | 3% | 1 | 10 | 0 | 1.1 | i
Cc1cccn2c(=O)c3cc(C#N)c(=NC(=O)c4ccncc4)n(CCCOC(C)C)c3nc12 | 3% | 1.1 | 0 | 6 | 3.6* | .
CCOC(=O)c1oc2nc3c(cc2c1N)COC(C)(C)C3 | 13% | 1.1 | 11 | 6 | 2.8* | i
CCOc1ccc2[nH]c(=O)c(CN(CCOC)C(=O)N3CCOCC3)cc2c1 | 4% | 1 | 1 | 13 | 3* | .
CC(=O)c1cc2c(cc1NC(=O)Nc1cccc(Cl)c1)OCCO2 | 6% | 1 | 6 | 0 | 2.6* | i
CCc1c(C)c2cc(Cl)c(O)c(CN3CCCCC3)c2oc1=O | 4% | 1.1 | 0 | 8 | 2.3* | .
COc1ccccc1NC(=O)c1ccc(Br)o1 | 3% | 1.1 | 0 | 3 | 1 | i
O=S(=O)(Nc1ccc(C(F)(F)F)cc1)c1cnc[nH]1 | 20% | 0.99 | 12 | 8 | 0.63 | +
COc1cc2nc3c4ccccc4n(CC#N)c3nc2cc1OC | 8% | 1.1 | 8 | 7 | 3.8* | .
COc1ccc2c3c(c(=O)oc2c1OCC(N)=O)CCCC3 | 2% | 1 | 10 | 0 | 2.5* | .
COCCNC(=O)C(c1ccc(C)o1)N(Cc1ccc(OC)cc1)C(=O)Cn1nnc2ccccc21 (stereo not given) | 3% | 1 | 0 | 25* | 1.1 | i
FC(F)(F)c1cccc(CN2CCCCCC2)c1 | 17% | 1.1 | 45* | 5 | 1.1 | i
CCSc1cnc(-c2ccccc2)n1CC | 6% | 1 | 17 | 0 | 1 | i
